# Assay results from PubChem BioAssay (EPA / NIEHS).
# Records with an inconclusive call do not appear. Calls of active or inactive are those of the source. The calls were made as follows, unless noted: active = hit-call score of the fitted dose curve at least 0.9, where 1 is the maximum; inactive = score below 0.9.
# Tests used:
# [1] = target: Estrogen receptor (Homo sapiens) (UniProt P03372); assay: OT_ERa_GFPERaERE_0480: Odyssey Thera (OT) 8-hour HeLa Transcription Induction Assay for Estrogen Receptor (AID 2283381)
# In short: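 HeLa cells expressing GFP reporter under estrogen response element, imaged 8 h after dosing. GFP induction quantified by high-content fluorescence microscopy image analysis; gain of signal fitted versus DMSO.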
# [2] = target: Retinoic acid receptor RXR-alpha (Homo sapiens) (UniProt P19793); assay: OT_NURR1_NURR1RXRa_0480: Odyssey Thera (OT) 8-hour HEK293T Protein Complementation Assay for Nurr1/retinoid X receptor (RXR) (AID 2283385; active = hit-call score of the fitted dose curve at least 0.9, where 1 is the maximum)
# In short: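 HEK293T cells expressing Nurr1 and RXRα fused to reporter fragments (protein-fragment complementation); fluorescence measured 8 h after dosing. Gain of signal fitted relative to DMSO.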
# [3] = target: Peroxisome proliferator-activated receptor gamma (Homo sapiens) (UniProt P37231); assay: OT_PPARg_PPARgSRC1_0480: Odyssey Thera (OT) 8-hour Protein-Complementation Assay for Peroxisome Proliferator-activated Receptor Gamma / SRC-1 Co-activator (AID 2283387; active = hit-call score of the fitted dose curve at least 0.9, where 1 is the maximum;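 also: nuclear to cytoplasmic split Venus YFP fluorescence ratio reporting PPARg SRC-1 interaction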)
# In short: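 Protein-fragment complementation of split Venus YFP reports PPARg/SRC-1 interaction in HEK293T (transfected 48 h before treatment), exposed 8 h. Readout: N/C fluorescence ratio at 488 nm from imaging, Draq5 for segmentation, positive fit relative to DMSO.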
# [4] = target: Peroxisome proliferator-activated receptor gamma (Homo sapiens) (UniProt P37231); assay: OT_PPARg_PPARgSRC1_1440: Odyssey Thera (OT) 24-hour Protein-Complementation Assay for Peroxisome Proliferator-activated Receptor Gamma/ SRC-1 Co-activator (AID 2283388; active = hit-call score of the fitted dose curve at least 0.9, where 1 is the maximum;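 also: nuclear to cytoplasmic ratio of reconstituted Venus YFP fluorescence in fixed imaged cells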)
# In short: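 Cells carrying the PPARg/SRC-1 fragment-complementation reporter receive compound for 24 hours, are fixed and counterstained with Draq5, then imaged. Increased nuclear relative to cytoplasmic YFP fluorescence above DMSO baseline indicates binding activity.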
# [5] = ATG_XTT_Cytotoxicity: Cytotoxicity Assessment in the Attagene TRANS-FACTORIAL HepG2 Assay (AID 2283584; active = hit-call score of the fitted dose curve at least 0.9, where 1 is the maximum)
# In short: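 24 h chemical exposure of reporter-transfected HepG2; XTT signal loss vs DMSO indicates cytotoxicity.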
# [6] = TOX21_p53_BLA_p2_viability: Viability Assessment in the Tox21 HCT-116 p53 Agonism Beta-lactamase Assay, Phase 2 (AID 2283591; active = hit-call score of the fitted dose curve at least 0.9, where 1 is the maximum;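 also: compound exposure lasted 16 h at 37 °C; actives lower the ATP signal meaning cytotoxicity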)
# In short: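 HCT116 p53-bla cells, 4000/well, dosed after 5 h plating (217-fold dilution of DMSO stocks) and incubated 16 h at 37C. Viability taken as cellular ATP by CellTiter-Glo luminescence after 30 min RT; signal loss marks cytotoxicity.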
# [7] = target: Retinoic acid receptor RXR-alpha (Homo sapiens) (UniProt P19793); assay: OT_NURR1_NURR1RXRa_1440: Odyssey Thera (OT) 24-hour HEK293T Protein Complementation Assay for Nurr1/retinoid X receptor (RXR) (AID 2283386; active = hit-call score of the fitted dose curve at least 0.9, where 1 is the maximum)
# In short: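 HEK293T protein-fragment complementation of Nurr1 and RXRα fused to reporter fragments; compounds 24 h. Fluorescence gain from reconstituted reporter fitted versus DMSO.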
# [8] = CEETOX_H295R_11DCORT: CeeTox H295R High-throughput Steroidogenesis Assay for 11-Deoxycortisol (11DCORT) (AID 2283432); settings: actives raise or lower the signal;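 as to AC50: 11-deoxycortisol secreted into the medium measured by LC-MS/MS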
# In short: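 Human adrenal H295R cells were prestimulated with 10 uM forskolin for 48 h, then exposed to test chemical (0.1% DMSO final) for 48 h. Medium 11-deoxycortisol was quantified by MTBE extraction and HPLC-MS/MS; bidirectional fitting relative to DMSO.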
# [9] = CEETOX_H295R_OHPREG: CeeTox H295R High-throughput Steroidogenesis Assay for OH-Pregnenolone (OHPREG) (AID 2283434); settings: actives raise or lower the signal
# In short: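 H295R cells pre-stimulated 48 h with 10 uM forskolin, then exposed 48 h to chemical in 0.1% DMSO. 17alpha-hydroxypregnenolone in medium quantified by MTBE extraction and HPLC-MS/MS; bidirectional fit versus DMSO, viability checked by MTT.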
# [10] = CEETOX_H295R_OHPROG: CeeTox H295R High-throughput Steroidogenesis Assay for OH-Progesterone (OHPROG) (AID 2283435); settings: actives raise or lower the signal
# In short: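 H295R adrenal cells prestimulated 48 h with 10 uM forskolin, then exposed 48 h to chemical (0.1% DMSO final). 17alpha-hydroxyprogesterone in medium quantified by HPLC-MS/MS; bidirectional fit versus DMSO, with MTT viability measured in the same wells.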
# [11] = CEETOX_H295R_CORTIC: CeeTox H295R High-throughput Steroidogenesis Assay for Corticosterone (CORTIC) (AID 2283437); settings: actives raise or lower the signal;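 also: corticosterone secreted into medium quantified by mass spectrometry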
# In short: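 H295R adrenal cells prestimulated 48 hours with 10 uM forskolin, then exposed 48 hours to chemical in 0.1% DMSO. Corticosterone in medium measured by HPLC-MS/MS after MTBE extraction; MTT viability in the same wells; bidirectional fit versus DMSO.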
# [12] = CEETOX_H295R_CORTISOL: CeeTox H295R High-throughput Steroidogenesis Assay for Cortisol (AID 2283438); settings: actives raise or lower the signal;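 also: cortisol secreted into medium quantified by LC-MS/MS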
# In short: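 Forskolin-primed H295R cells (10 uM, 48 h) treated 48 h with test chemical in 0.1% DMSO. Cortisol in medium quantified by MTBE extraction and HPLC-MS/MS; bidirectional fit vs DMSO, MTT viability in same wells.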
# [13] = CEETOX_H295R_DOC: CeeTox H295R High-throughput Steroidogenesis Assay for DOC (AID 2283439); settings: actives raise or lower the signal
# In short: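 H295R cells prestimulated 48 h with 10 uM forskolin, then exposed 48 h to test chemical (0.1% DMSO final). Medium 11-deoxycorticosterone measured by HPLC-MS/MS after MTBE extraction; bidirectional fit vs DMSO, viability checked by MTT in same wells.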
# [14] = CEETOX_H295R_ESTRADIOL: CeeTox H295R High-throughput Steroidogenesis Assay for Estradiol (AID 2283440); settings: actives raise or lower the signal;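 also: estradiol secreted into medium quantified by LC-MS/MS after dansyl derivatisation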
# In short: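 Readout is estradiol in conditioned medium, quantified by reverse-phase HPLC-MS/MS against a 7-point standard curve. Cells: H295R, forskolin-stimulated, then dosed 48 h in 0.1% DMSO; activity fitted in both directions relative to DMSO.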
# [15] = CEETOX_H295R_ESTRONE: CeeTox H295R High-throughput Steroidogenesis Assay for Estrone (AID 2283441); settings: actives raise or lower the signal;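 also: estrone secreted into medium measured by LC-MS/MS after dansyl derivatization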
# In short: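 H295R cells prestimulated 48 h with 10 uM forskolin, then exposed 48 h to chemicals in 0.1% DMSO final; estrone in medium extracted with MTBE, dansyl-derivatized, quantified by HPLC-MS/MS; bidirectional fitting versus DMSO, viability by MTT.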
# [16] = CEETOX_H295R_PROG: CeeTox H295R High-throughput Steroidogenesis Assay for Progesterone (PROG) (AID 2283442); settings: actives raise or lower the signal;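 as to AC50: human H295R adrenal cells primed with 10 µM forskolin before dosing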
# In short: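 Measured analyte is progesterone secreted by H295R cells at 48 h of chemical treatment, following 10 uM forskolin priming. Quantitation used HPLC-MS/MS against a 7-point standard curve; cytotoxicity was checked by MTT absorbance.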
# [17] = CEETOX_H295R_ANDR: CeeTox H295R High-throughput Steroidogenesis Assay for Androstenedione (ANDR) (AID 2283436); settings: actives raise or lower the signal
# In short: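 H295R cells, following OECD 456 with minor changes, exposed to chemicals for 48 h. Androstenedione in the medium was quantified by HPLC-MS/MS after MTBE extraction. Fitting was bidirectional versus DMSO; chemicals were diluted until MTT viability was ≥70%.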
# [18] = CEETOX_H295R_TESTO: CeeTox H295R High-throughput Steroidogenesis Assay for Testosterone (TESTO) (AID 2283457); settings: actives raise or lower the signal;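 as to AC50: cells exposed to chemicals for 48 h before medium collection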
# In short: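 Steroidogenesis in H295R cells following OECD 456 with minor changes; 48 h exposure. Medium testosterone by HPLC-MS/MS, DMSO as baseline, with MTT viability run in parallel.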
# Sequence of Retinoic acid receptor RXR-alpha (Homo sapiens) (P19793 whole entry, looked up, the tested form may be a part): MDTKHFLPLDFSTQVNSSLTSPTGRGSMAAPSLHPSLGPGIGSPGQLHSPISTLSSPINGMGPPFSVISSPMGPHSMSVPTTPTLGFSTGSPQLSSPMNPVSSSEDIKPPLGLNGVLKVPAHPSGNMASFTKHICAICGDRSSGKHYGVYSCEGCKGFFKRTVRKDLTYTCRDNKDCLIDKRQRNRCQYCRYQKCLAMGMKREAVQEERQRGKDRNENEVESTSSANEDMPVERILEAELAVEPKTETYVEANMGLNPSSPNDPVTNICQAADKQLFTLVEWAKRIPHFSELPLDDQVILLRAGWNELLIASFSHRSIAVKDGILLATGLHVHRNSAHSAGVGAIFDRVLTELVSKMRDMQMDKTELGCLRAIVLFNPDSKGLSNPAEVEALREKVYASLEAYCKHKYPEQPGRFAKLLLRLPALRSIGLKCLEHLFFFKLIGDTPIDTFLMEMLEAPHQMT
# Sequence of Peroxisome proliferator-activated receptor gamma (Homo sapiens) (P37231 whole entry, looked up, the tested form may be a part): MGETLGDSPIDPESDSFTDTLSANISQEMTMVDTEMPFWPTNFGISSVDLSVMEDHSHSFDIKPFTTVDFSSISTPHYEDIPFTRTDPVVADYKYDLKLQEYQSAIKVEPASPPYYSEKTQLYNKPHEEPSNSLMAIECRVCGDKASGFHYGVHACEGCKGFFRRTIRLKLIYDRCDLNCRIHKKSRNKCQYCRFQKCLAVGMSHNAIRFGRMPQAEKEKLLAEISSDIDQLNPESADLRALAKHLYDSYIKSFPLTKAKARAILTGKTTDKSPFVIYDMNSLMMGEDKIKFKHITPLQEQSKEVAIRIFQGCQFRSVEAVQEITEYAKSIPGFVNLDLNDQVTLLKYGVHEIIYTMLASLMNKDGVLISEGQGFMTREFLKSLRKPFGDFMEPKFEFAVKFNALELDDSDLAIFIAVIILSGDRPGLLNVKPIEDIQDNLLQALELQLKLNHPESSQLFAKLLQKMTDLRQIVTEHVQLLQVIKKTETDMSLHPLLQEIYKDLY
# Sequence of Estrogen receptor (Homo sapiens) (P03372 whole entry, looked up): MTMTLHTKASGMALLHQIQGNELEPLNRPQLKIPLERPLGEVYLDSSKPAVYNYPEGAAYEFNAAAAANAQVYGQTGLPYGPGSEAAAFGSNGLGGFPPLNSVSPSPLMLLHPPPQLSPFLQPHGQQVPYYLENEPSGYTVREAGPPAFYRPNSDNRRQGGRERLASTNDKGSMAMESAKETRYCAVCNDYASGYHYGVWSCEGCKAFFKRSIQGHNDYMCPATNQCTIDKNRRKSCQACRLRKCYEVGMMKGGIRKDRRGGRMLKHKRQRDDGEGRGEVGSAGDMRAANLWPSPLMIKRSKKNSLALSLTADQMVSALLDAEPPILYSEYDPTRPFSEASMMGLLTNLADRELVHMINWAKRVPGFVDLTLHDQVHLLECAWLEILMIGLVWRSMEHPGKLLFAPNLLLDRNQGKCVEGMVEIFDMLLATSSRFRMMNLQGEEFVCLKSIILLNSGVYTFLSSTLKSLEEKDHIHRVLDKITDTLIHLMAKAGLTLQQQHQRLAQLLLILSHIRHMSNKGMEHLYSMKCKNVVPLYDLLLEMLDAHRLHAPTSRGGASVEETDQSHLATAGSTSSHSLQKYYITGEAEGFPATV
smiles,measurement,setting,value
CC(=O)OC(C)C,AC50,[1],69200 nM (active)
same,outcome,[2],inactive
same,outcome,[3],inactive
same,outcome,[4],inactive
same,outcome,[5],inactive
same,outcome,[6],inactive
CC1=NN(c2cc(S(=O)(=O)O)ccc2Cl)C(=O)C1N=Nc1ccccc1 (stereo not given),outcome,[1],inactive
same,outcome,[3],inactive
same,outcome,[4],inactive
same,outcome,[5],inactive
Cc1ccc(C(C)(C)C)cc1,outcome,[1],inactive
same,outcome,[2],inactive
same,outcome,[7],inactive
same,outcome,[3],inactive
same,outcome,[4],inactive
same,outcome,[5],inactive
CC(CC=O)CCCC(C)(C)O (stereo not given),outcome,[1],inactive
same,outcome,[2],inactive
same,outcome,[7],inactive
same,outcome,[3],inactive
same,outcome,[4],inactive
same,outcome,[5],inactive
OC1CCCCCCCCCCC1,outcome,[1],inactive
same,outcome,[7],inactive
same,outcome,[3],inactive
same,outcome,[4],inactive
same,outcome,[5],inactive
same,outcome,[6],inactive
CCCCCCCCCCCCCOP(=O)(O)O,outcome,[1],inactive
same,outcome,[2],inactive
same,outcome,[7],inactive
same,outcome,[3],inactive
same,outcome,[4],inactive
same,outcome,[8],inactive
same,outcome,[9],inactive
same,outcome,[10],inactive
same,outcome,[11],inactive
same,outcome,[12],inactive
same,outcome,[13],inactive
same,outcome,[14],inactive
same,outcome,[15],inactive
same,outcome,[16],inactive
same,outcome,[5],inactive
same,outcome,[6],inactive
CCCCCCCOC(=O)CCC,outcome,[1],inactive
same,outcome,[2],inactive
same,outcome,[7],inactive
same,outcome,[3],inactive
same,outcome,[4],inactive
same,outcome,[5],inactive
COc1ccc2nc(N)sc2c1,outcome,[8],inactive
same,outcome,[9],inactive
same,AC50,[10],7330 nM (active)
same,outcome,[17],inactive
same,outcome,[11],inactive
same,outcome,[12],inactive
same,outcome,[13],inactive
same,outcome,[14],inactive
same,outcome,[15],inactive
same,AC50,[16],22400 nM (active)
same,outcome,[18],inactive
same,outcome,[5],inactive
COCc1c(C(C)C)nc(C(C)C)c(/C=C/[C@@H](O)C[C@@H](O)CC(=O)O)c1-c1ccc(F)cc1,AC50,[8],17.3 nM (active)
same,AC50,[9],1.41 nM (active)
same,AC50,[10],17.3 nM (active)
same,AC50,[17],22.4 nM (active)
same,AC50,[11],13.9 nM (active)
same,outcome,[12],inactive
same,AC50,[13],10.7 nM (active)
same,outcome,[14],inactive
same,outcome,[15],inactive
same,AC50,[16],6.7 nM (active)
same,AC50,[18],18.7 nM (active)
same,outcome,[5],inactive
same,outcome,[6],inactive
